We go through 9 compounds from PubChem BioAssay (NCI).

The panel holds about 83,000 compounds, 20% with a hit somewhere; the sample as a whole holds those more often.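 Step 1: grow cells in 96-well plates. Step 2: add test compound at a single concentration. Step 3: incubate 48 h. Step 4: record percent growth.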 Unmarked numbers belong to inactive results. Activity calls are given as the source filed them. Rule for the calls: active = growth percent below 10; inactive = the rest.

Among the test systems are SR leukemia; RPMI-8226 leukemia; OVCAR-8 ovarian; OVCAR-5 ovarian; OVCAR-4 ovarian; SK-OV-3 ovarian; IGROV1 ovarian; OVCAR-3 ovarian; HS 578T breast; NCI/ADR-RES ovarian; T-47D breast; BT-549 breast; MDA-MB-435 melanoma; SW-620 colon; MCF7 breast; HCT-116 colon; HCC-2998 colon; KM12 colon.
Assay in all cases: NCI-60 one-dose screen, 48 h (100 = growth as untreated, 0 = no growth, -100 = all killed)
What all share (conditions): 10 µM unless noted

In the case of `CCN=c1sc2c(n1NC(=O)c1cc3ccc1CCc1ccc(cc1)CC3)C(=O)c1ccccc1C2=O`, the growth with SR leukemia was -3.66% (active); with RPMI-8226 leukemia, -33.6% (active); in the assay with OVCAR-8 ovarian, -82.6% (active); in the assay with OVCAR-5 ovarian, -77.4% (active); with OVCAR-4 ovarian it was -98.4% (active); in the assay on SK-OV-3 ovarian it was 62%. For the same compound, the growth in the assay with IGROV1 ovarian was -39.8% (active); in the assay with OVCAR-3 ovarian, -18.8% (active); in the assay on HS 578T breast, -8.98% (active); with NCI/ADR-RES ovarian, -22.8% (active); in the assay with T-47D breast it was -19.8% (active); with BT-549 breast it was -97.4% (active). In addition, the growth in the assay with MDA-MB-435 melanoma was -97.1% (active); with SW-620 colon, -56.6% (active); in the assay on MCF7 breast, -63.1% (active); with HCT-116 colon, -50.9% (active); in the assay on HCC-2998 colon, -37.9% (active); in the assay on KM12 colon, -29.9% (active).
On to `CCn1c2ccccc2c2cc(C(O)c3cccc4ncccc34)ccc21` (configuration not stated), for which the growth in the assay on SR leukemia was 15.5%; in the assay with RPMI-8226 leukemia, -2.06% (active); with OVCAR-8 ovarian, 20.8%; in the assay with OVCAR-5 ovarian, 48.7%; in the assay on OVCAR-4 ovarian it was 45.4%; in the assay on SK-OV-3 ovarian, 69.1%. The growth with IGROV1 ovarian was 19.1%; in the assay on OVCAR-3 ovarian, 1.86% (active); with HS 578T breast, 21.3%; in the assay with NCI/ADR-RES ovarian, -53.2% (active); in the assay on T-47D breast it was 59%; in the assay on BT-549 breast it was -8.94% (active). Besides, the growth in the assay with MDA-MB-435 melanoma is 0.201% (active); in the assay on SW-620 colon, 26.8%; in the assay with MCF7 breast, 15.5%; in the assay on HCT-116 colon it was 0.739% (active); in the assay on HCC-2998 colon, -32.5% (active); in the assay on KM12 colon, 8.55% (active).
In the case of `COc1ccc(C(=O)/C=C/c2ccc(Cl)cc2)cc1S(N)(=O)=O`, the growth was -10.3% (active) in the assay with SR leukemia; -31.7% (active) in the assay with RPMI-8226 leukemia; 11.5% in the assay on OVCAR-8 ovarian; 78.8% in the assay on OVCAR-5 ovarian; 102% in the assay with OVCAR-4 ovarian; 83.1% in the assay with SK-OV-3 ovarian. Moreover, the growth in the assay on IGROV1 ovarian was 16.6%; with OVCAR-3 ovarian, 61.9%; with HS 578T breast it was 91.5%; with NCI/ADR-RES ovarian it was 74.9%; in the assay on T-47D breast, 69.9%; with BT-549 breast, 12.2%. In addition, the growth is 86.2% in the assay with MDA-MB-435 melanoma; 13.2% with SW-620 colon; 18% with MCF7 breast; -78.3% (active) with HCT-116 colon; 100% with HCC-2998 colon; 28.2% in the assay with KM12 colon.
In the case of `Cc1c(-c2cnc3ccc(Cl)cc3c2C(=O)O)nnn1-c1ccc(Cl)cc1`, the growth is 95.9% with SR leukemia; 105% with RPMI-8226 leukemia; 101% in the assay on OVCAR-8 ovarian; 89.9% in the assay with OVCAR-5 ovarian; 106% in the assay with OVCAR-4 ovarian; 90.4% with SK-OV-3 ovarian. Further, the growth in the assay with IGROV1 ovarian was 108%; with OVCAR-3 ovarian, 110%; in the assay with HS 578T breast, 109%; with NCI/ADR-RES ovarian, 101%; in the assay with T-47D breast, 88%; in the assay on BT-549 breast it was 82%. Moreover, the growth in the assay on MDA-MB-435 melanoma was 105%; in the assay with SW-620 colon, 112%; in the assay with MCF7 breast it was 98.5%; with HCT-116 colon it was 76.7%; in the assay with HCC-2998 colon, 102%; with KM12 colon, 109%.
With `NCCNc1ccc([N+](=O)[O-])cc1`, the growth in the assay with SR leukemia was 100%; with RPMI-8226 leukemia it was 93%; in the assay on OVCAR-8 ovarian, 113%; in the assay with OVCAR-5 ovarian it was 115%; in the assay with OVCAR-4 ovarian it was 112%; in the assay on SK-OV-3 ovarian, 109%. In addition, the growth is 111% in the assay on IGROV1 ovarian; 134% in the assay on OVCAR-3 ovarian; 106% in the assay on HS 578T breast; 116% with NCI/ADR-RES ovarian; 106% in the assay on T-47D breast; 103% in the assay on BT-549 breast. Also, the growth was 113% in the assay on MDA-MB-435 melanoma; 112% with SW-620 colon; 101% with MCF7 breast; 98.8% in the assay with HCT-116 colon; 115% in the assay on HCC-2998 colon; 115% in the assay with KM12 colon.
As for `c1ccc2cc(Cn3cc[n+](Cc4ccc5ccccc5c4)c3)ccc2c1`, the growth was 22.3% in the assay on SR leukemia; -0.408% (active) in the assay on RPMI-8226 leukemia; 10.9% in the assay on OVCAR-8 ovarian; 43% in the assay with OVCAR-5 ovarian; 0.592% (active) in the assay on OVCAR-4 ovarian; 33.2% with SK-OV-3 ovarian. Also, the growth with IGROV1 ovarian was -2.69% (active); with OVCAR-3 ovarian it was 14.5%; with HS 578T breast it was 58.8%; in the assay with NCI/ADR-RES ovarian it was 99.5%; in the assay with T-47D breast, -5.37% (active); in the assay with BT-549 breast it was 2.35% (active). Further, the growth in the assay on MDA-MB-435 melanoma is 7.71% (active); in the assay with SW-620 colon it was 58%; in the assay with MCF7 breast, 37.2%; with HCT-116 colon, 41%; in the assay with HCC-2998 colon it was 26.5%; with KM12 colon, -1.63% (active).
For the compound `O=C(Nc1ccccc1)Nc1ccccc1CNc1nc(Nc2ccc(OCCN3CCCC3)cc2)ncc1Cl`, the growth in the assay on SR leukemia is -6.4% (active); in the assay on RPMI-8226 leukemia, -0.283% (active); with OVCAR-8 ovarian, 50.4%; with OVCAR-5 ovarian, 106%; in the assay on OVCAR-4 ovarian, 19.5%; in the assay on SK-OV-3 ovarian, 86.1%. The growth was 84.2% in the assay with IGROV1 ovarian; 2.33% (active) in the assay with OVCAR-3 ovarian; 66.3% in the assay with HS 578T breast; 71% in the assay with NCI/ADR-RES ovarian; 55.7% in the assay on T-47D breast; 74.8% in the assay on BT-549 breast. The growth in the assay with MDA-MB-435 melanoma was 55.2%; in the assay on SW-620 colon, 73%; with MCF7 breast, 48.9%; in the assay with HCT-116 colon it was 45.7%; in the assay on HCC-2998 colon it was 58.3%; with KM12 colon, 43.7%.
With `CCCCCCCCCCCCCCCCCCOc1ccccc1CC(=O)OCC[N+]1(C)CCCCC1`, the growth with SR leukemia is 10%; in the assay on RPMI-8226 leukemia, -10.2% (active); in the assay on OVCAR-8 ovarian, 21.9%; in the assay on OVCAR-5 ovarian, 54.8%; in the assay with OVCAR-4 ovarian, 32%; with SK-OV-3 ovarian, 96.6%. In addition, the growth in the assay on IGROV1 ovarian was -32.1% (active); with OVCAR-3 ovarian, 61.7%; in the assay on HS 578T breast it was 62.3%; with NCI/ADR-RES ovarian it was 92.3%; with T-47D breast it was 66.9%; in the assay on BT-549 breast, 58%. Also, the growth with MDA-MB-435 melanoma was 57%; with SW-620 colon, 68.3%; in the assay on MCF7 breast it was 51.1%; in the assay on HCT-116 colon, 30.2%; in the assay with HCC-2998 colon, 40.3%; in the assay with KM12 colon it was 86.5%.
Turning to `Cc1cc(=O)oc2cc(Oc3nc(-c4ccccc4)cn4c(-c5ccccc5)cnc34)ccc12`, the growth is 54.5% with SR leukemia; 51% with RPMI-8226 leukemia; 61.6% in the assay with OVCAR-8 ovarian; 105% with OVCAR-5 ovarian; 60.7% with OVCAR-4 ovarian; 63.1% with SK-OV-3 ovarian. Moreover, the growth was 83.7% with IGROV1 ovarian; 76.6% with OVCAR-3 ovarian; 58.6% in the assay with HS 578T breast; 45.4% in the assay on NCI/ADR-RES ovarian; 38.5% in the assay with T-47D breast; 82.6% in the assay with BT-549 breast. Moreover, the growth with MDA-MB-435 melanoma is 72.1%; in the assay with SW-620 colon, 88.3%; in the assay on MCF7 breast, 50.5%; with HCT-116 colon, 39.3%; in the assay with HCC-2998 colon, 81%; in the assay on KM12 colon, 75.5%.
